# Laboratory results published in PubChem BioAssay (NCATS).
# Calls of active or inactive are those of the source. The call rests on the fitted dose curve.
# Experiment: qHTS drug screen for cell cycle checkpoint inhibitors in PARPi-resistant BRCA-mutant ovarian cancer cell lines. (AID 1963452)
# Details: PEO1/OlaR viability, CellTiter-Glo luminescence, 96 h, stronger effect = lower value
# Outline: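 PEO1, PEO4 and PEO1/OlaR ovarian cancer cells, 600 per well, exposed 96 h at 37C to a dilution series. Viability read by CellTiter-Glo luminescence, normalized to DMSO and empty wells; activity summarized as Z-AUC.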
# [1] = measured here: PEO1 parental Z-AUC
SMILES,Z-AUC,Z-AUC [1],Z-AUC (measured here: PEO4 Z-AUC)
c1ccc(-c2ccc(CNc3nc(-c4ccccn4)nnc3-c3ccccc3)cc2)cc1,-1.09 (inactive),-0.646,-0.501
C=CC(=O)Nc1ccc2ncnc(Nc3cccc(Br)c3)c2c1,-0.896 (inactive),-1.05,-0.968
Cn1cc(-c2ccc(F)c(C(F)(F)F)c2)nc1C1CCN(c2ncnc3[nH]ncc23)CC1,-0.225 (inactive),-0.264,-0.487
N#Cc1ccnc(Nc2cc(C3CCN(C4COC4)CC3)cc(N3CCC(F)(F)C3)n2)c1,-0.647 (inactive),-0.398,0.109
Nc1nccc(-c2c(-c3ccc(F)cc3)ncn2C2CCCCC2)n1,-0.78 (inactive),1.09,0.204
Cc1cccc(CC(=O)N2CCc3c2ccc(-c2cn(C)c4ncnc(N)c24)c3F)n1,-0.652 (inactive),-1.04,-0.572
Cc1cn(CCN2CCN(c3ccccc3-c3cc(C#N)cc(C(=O)NCCCN4CCCC4)c3)CC2)c2ccccc12,-0.259 (inactive),-0.4,-0.379
Cc1nc2ccc(-n3ncc(C(=O)c4cc5ccccc5[nH]4)c3N)cc2[nH]1,-0.798 (inactive),-1.1,-0.294
CC1(C)CN(C(=O)c2ccc(-c3cccc4nc(NC(=O)C5CC5)nn34)cc2)C1,0.782 (inactive),0.925,1.32
NC(=O)c1cnc(N[C@@H]2CCCC[C@@H]2N)nc1Nc1cccc(-n2nccn2)c1,0.565 (inactive),-0.0999,0.242
CCn1c(=O)c(-c2ccc(Cl)cc2Cl)cc2cnc(Nc3ccc(N4CCNCC4)c(F)c3)nc21,-0.749 (inactive),-0.47,-0.502
